Assay results as given in PubChem BioAssay.
Active and inactive are the calls of the source.

Assays:
[1] = system: Plasmodium falciparum Sir2 (PF13_0152, Sir2A); assay: pfSir2 binders on small-molecule microarrays, primary screen, biochemical, small-molecule microarray, 635 nm fluorescence (AID 1098); conditions: small-molecule microarray binding, fluorescence 635 nm; higher = more signal;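 also: score merges spot fluorescence intensity with its signal-to-noise ratio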
[2] = small-molecule microarray binders of probe aDKK1, primary screen, biochemical, biotinylated probe, 635/667 nm fluorescence (AID 1099); conditions: higher = more signal;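 also: score merges 667nm spot fluorescence with signal to noise across triplicate slides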
[3] = small-molecule microarray binders of probe aCHRDL2, primary screen, biochemical, biotinylated probe, 635/667 nm fluorescence (AID 1100); conditions: higher = more signal
[4] = splicing luciferase reporter signal modulators, primary screen, spliceosome inhibition project, cell-based, HEK293, splice +/- reporter (AID 1101); conditions: luminescence, 24 h, higher = more signal, called active from +8 up or from −8 down;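 also: HEK293 cells carrying a splicing-competent luciferase reporter gene; test concentration not given here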
[5] = biological target: Fibroblast growth factor 10 (Homo sapiens) (UniProt O15520); assay: FGF10 binders on small-molecule microarrays, primary screen, biochemical, small-molecule microarray, 635 nm fluorescence (AID 1102); conditions: FGF10 binding, fluorescence 635 nm, higher = more signal
[6] = system: glycogen synthase kinase-3 (GSK3A per assay name; protocol says GSK3B); assay: GSK3 binders on small-molecule microarrays, primary screen, biochemical, small-molecule microarray, 635 nm fluorescence, GSK3A (AID 1103); conditions: small-molecule microarray binding, fluorescence 635 nm; higher = more signal; also: the record names both GSK3A and GSK3B
[7] = biological target: Epidermal growth factor receptor (Homo sapiens) (UniProt P00533); assay: EGFR binders on small-molecule microarrays, primary screen, biochemical, small-molecule microarray, 635 nm fluorescence (AID 1104); conditions: EGFR binding, higher = more signal;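 also: score merges 667 nm emission intensity with spot signal to noise over triplicate slides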
[8] = biological target: Follistatin-related protein 3 (Homo sapiens) (UniProt O95633); assay: FSTL3 binders on small-molecule microarrays, primary screen, biochemical, small-molecule microarray, 635 nm fluorescence (AID 1105); conditions: FSTL3 binding, higher = more signal;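 also: score merges emission near 667 nm and signal to noise per printed spot across three slides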
[9] = biological target: Dickkopf-related protein 1 (Homo sapiens) (UniProt O94907); assay: DKK1 binders on small-molecule microarrays, primary screen, biochemical, small-molecule microarray, 635 nm fluorescence scan (AID 1106); conditions: DKK1 binding, higher = more signal;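 also: score merges emission near 667 nm with signal to noise over three replicate slides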
[10] = system: Inhibin beta A chain (activin A); assay: INHBA (activin A) binders on microarrays, primary screen, biochemical, small-molecule microarray, 635 nm fluorescence scan (AID 1107); conditions: small-molecule microarray binding, higher = more signal;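 also: mouse activin A protein probed at 4.33 µg/mL on printed slides; score merges bound-protein fluorescence near 667 nm with spot signal-to-noise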
[11] = system: Human papillomavirus type 1a protein E7 (residues 44-93); assay: HPV1a E7 fragment binders on microarrays, primary screen, biochemical, small-molecule microarray, residues 44-93, 635 nm fluorescence (AID 1108); conditions: small-molecule microarray binding, fluorescence 635 nm; higher = more signal;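 also: E7 fragment applied at 1 µg/mL in TBST for 1 h at 4 C; score combines spot fluorescence with its signal to noise ratio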
[12] = modulators of HCV replicon luciferase signal, primary screen, HCV replication inhibitor project, Huh7 cells, luciferase reporter (AID 1109); conditions: 48 h, higher = more signal;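 also: huh7 hepatoma cells harbouring a luciferase neomycin HCV replicon reporter; luciferase luminescence as measure of HCV replicon replication; test concentration not given here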
[13] = biological target: Left-right determination factor 2 (Homo sapiens) (UniProt O00292); assay: LEFTY2 binders on small-molecule microarrays, primary screen, biochemical, small-molecule microarray, 635 nm fluorescence scan (AID 1110); conditions: LEFTY2 binding, higher = more signal
[14] = biological target: Calmodulin-1 (Homo sapiens) (UniProt P0DP23); assay: CALM1 binders on microarrays, EGTA buffer, profiling panel, biochemical, small-molecule microarray, Cy5-labelled CALM1 (AID 1111); conditions: Cy5-CALM1 binding fluorescence, higher = more signal;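 also: labelled calmodulin applied in Tris saline Tween buffer holding calcium plus EGTA and DTT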
[15] = biological target: Calmodulin-1 (Homo sapiens) (UniProt P0DP23); assay: calcium-bound CALM1 binders on microarrays, profiling panel, artefact control for SMM control-protein annotation, biochemical, small-molecule microarray, Cy5-labelled CALM1, plus calcium (AID 1112); conditions: Cy5-CALM1 binding fluorescence, higher = more signal;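 also: score merges spot fluorescence with signal to noise from triplicate slides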
[16] = small-molecule microarray binders of probe aWnt5a, primary screen, biochemical, biotinylated probe, 635/667 nm fluorescence (AID 1113); conditions: higher = more signal;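 also: score merges 667 nm fluorescence intensity with signal-to-noise per printed feature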
[17] = small-molecule microarray binders of probe aShh, primary screen, biochemical, biotinylated probe, 635/667 nm fluorescence (AID 1114); conditions: higher = more signal;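 also: probe is biotin-labelled aShh protein from a stem cell growth factor screen; measures binding of labelled protein to compounds printed on the slide; score merges feature fluorescence at 667 nm with signal-to-noise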
[18] = small-molecule microarray binders of probe aNog, primary screen, biochemical, biotinylated probe, 635/667 nm fluorescence (AID 1115); conditions: higher = more signal;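 also: probe is biotinylated aNog protein used at 0.15 µg/mL for 1 h at 4 C; z-score combines 667 nm fluorescence of each spot with its signal to noise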
[19] = biological target: Torsin-1A-interacting protein 1 (Homo sapiens) (UniProt Q5JTV8); assay: LAP1 binders from COS7 cell lysate, primary screen, small-molecule microarray, 635/667 nm fluorescence (AID 1116); conditions: COS7-hLAP1 lysate binding, 635 nm fluorescence, higher = more signal
[20] = biological target: Alpha-bungarotoxin (Bungarus multicinctus) (UniProt P60615); assay: alpha-bungarotoxin binders on microarray, profiling panel, artefact control for SMM control protein annotation, biochemical, small-molecule microarray, Alexa647 label, 635/667 nm fluorescence (AID 1117); conditions: alpha-BTX-A647 binding fluorescence, higher = more signal
Sequence of Alpha-bungarotoxin (Bungarus multicinctus) (P60615 whole entry, looked up): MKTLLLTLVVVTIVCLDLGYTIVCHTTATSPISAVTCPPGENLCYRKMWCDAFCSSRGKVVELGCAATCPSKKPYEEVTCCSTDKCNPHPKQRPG

Sequence of Dickkopf-related protein 1 (Homo sapiens) (O94907 whole entry, looked up): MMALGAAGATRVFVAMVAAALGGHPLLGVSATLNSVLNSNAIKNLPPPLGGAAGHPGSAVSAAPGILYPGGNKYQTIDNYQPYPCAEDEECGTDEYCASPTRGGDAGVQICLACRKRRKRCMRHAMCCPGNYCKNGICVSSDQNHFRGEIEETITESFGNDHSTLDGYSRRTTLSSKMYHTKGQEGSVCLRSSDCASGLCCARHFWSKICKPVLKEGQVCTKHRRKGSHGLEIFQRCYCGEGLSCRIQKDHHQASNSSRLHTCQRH
Sequence of Left-right determination factor 2 (Homo sapiens) (O00292 whole entry, looked up): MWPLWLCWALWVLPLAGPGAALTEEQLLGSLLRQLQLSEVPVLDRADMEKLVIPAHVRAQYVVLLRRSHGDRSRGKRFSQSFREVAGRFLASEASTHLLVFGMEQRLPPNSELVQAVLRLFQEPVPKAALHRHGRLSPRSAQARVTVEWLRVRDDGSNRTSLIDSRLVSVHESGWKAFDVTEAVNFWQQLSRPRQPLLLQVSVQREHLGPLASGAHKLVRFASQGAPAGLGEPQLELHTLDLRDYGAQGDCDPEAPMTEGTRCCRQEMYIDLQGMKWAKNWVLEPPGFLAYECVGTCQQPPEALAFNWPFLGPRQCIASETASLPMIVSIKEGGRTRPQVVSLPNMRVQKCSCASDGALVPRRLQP
Sequence of Torsin-1A-interacting protein 1 (Homo sapiens) (Q5JTV8 whole entry, looked up): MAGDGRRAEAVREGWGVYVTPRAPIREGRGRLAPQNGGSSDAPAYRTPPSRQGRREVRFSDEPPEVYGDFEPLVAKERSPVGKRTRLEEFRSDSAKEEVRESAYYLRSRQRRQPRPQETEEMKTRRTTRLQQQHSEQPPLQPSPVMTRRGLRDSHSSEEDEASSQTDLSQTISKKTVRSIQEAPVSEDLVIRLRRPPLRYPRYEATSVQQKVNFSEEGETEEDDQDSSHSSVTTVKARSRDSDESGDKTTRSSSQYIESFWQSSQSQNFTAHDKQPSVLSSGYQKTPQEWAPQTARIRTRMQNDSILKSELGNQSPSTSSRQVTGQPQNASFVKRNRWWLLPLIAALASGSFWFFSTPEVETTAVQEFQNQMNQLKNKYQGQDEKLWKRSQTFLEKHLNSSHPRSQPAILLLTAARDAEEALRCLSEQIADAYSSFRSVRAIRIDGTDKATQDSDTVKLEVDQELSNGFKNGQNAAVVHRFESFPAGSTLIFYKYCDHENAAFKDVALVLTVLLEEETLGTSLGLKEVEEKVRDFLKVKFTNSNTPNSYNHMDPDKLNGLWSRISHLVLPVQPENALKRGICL
Sequence of Fibroblast growth factor 10 (Homo sapiens) (O15520 whole entry, looked up): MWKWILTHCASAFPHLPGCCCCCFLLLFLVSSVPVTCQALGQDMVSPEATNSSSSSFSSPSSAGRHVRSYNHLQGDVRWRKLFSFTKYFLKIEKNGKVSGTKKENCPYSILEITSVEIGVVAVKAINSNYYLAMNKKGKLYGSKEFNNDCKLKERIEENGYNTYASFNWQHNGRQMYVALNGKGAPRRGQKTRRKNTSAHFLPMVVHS
Sequence of Epidermal growth factor receptor (Homo sapiens) (P00533 whole entry, looked up): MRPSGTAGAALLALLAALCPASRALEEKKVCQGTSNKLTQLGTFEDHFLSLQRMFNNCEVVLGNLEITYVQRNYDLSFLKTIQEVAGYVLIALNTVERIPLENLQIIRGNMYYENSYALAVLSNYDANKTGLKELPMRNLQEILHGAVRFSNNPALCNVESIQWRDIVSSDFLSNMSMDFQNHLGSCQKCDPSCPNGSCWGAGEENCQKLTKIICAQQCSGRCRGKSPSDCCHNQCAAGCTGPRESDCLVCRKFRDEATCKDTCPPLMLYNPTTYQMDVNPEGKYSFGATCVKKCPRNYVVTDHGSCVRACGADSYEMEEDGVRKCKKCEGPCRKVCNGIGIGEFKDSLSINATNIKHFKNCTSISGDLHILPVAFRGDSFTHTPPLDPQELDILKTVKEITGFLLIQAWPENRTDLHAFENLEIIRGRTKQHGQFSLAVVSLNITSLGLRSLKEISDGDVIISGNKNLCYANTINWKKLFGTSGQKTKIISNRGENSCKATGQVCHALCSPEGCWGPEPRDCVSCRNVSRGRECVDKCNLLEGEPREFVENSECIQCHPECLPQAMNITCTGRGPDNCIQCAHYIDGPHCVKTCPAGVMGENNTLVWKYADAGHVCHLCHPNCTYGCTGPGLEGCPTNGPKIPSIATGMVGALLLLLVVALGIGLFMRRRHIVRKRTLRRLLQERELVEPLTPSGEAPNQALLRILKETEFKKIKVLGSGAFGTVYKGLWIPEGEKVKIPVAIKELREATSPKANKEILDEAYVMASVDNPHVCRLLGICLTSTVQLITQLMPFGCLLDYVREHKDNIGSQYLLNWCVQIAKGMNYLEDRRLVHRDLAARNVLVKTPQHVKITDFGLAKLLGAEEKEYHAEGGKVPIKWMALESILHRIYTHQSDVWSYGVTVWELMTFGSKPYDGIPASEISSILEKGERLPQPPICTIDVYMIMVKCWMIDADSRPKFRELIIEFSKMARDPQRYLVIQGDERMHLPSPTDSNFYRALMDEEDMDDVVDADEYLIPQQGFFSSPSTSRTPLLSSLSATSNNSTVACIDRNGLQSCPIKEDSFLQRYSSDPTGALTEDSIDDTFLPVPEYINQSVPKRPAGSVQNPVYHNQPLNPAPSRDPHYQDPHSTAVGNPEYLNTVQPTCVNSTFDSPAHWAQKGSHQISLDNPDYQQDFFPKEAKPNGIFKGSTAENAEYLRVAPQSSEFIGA
Sequence of Follistatin-related protein 3 (Homo sapiens) (O95633 whole entry, looked up): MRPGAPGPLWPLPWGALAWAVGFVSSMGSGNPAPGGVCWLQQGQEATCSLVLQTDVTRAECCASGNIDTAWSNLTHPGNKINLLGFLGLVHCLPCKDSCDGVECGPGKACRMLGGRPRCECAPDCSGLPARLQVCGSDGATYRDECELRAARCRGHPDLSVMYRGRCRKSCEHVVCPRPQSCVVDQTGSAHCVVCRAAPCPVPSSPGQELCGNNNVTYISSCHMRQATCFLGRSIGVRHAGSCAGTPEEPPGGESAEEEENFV

Compound	composite z-score [1]	composite z-score [2]	composite z-score [3]	z-score [4]	composite z-score [5]	composite z-score [6]	composite z-score [7]	composite z-score [8]	composite z-score [9]	composite z-score [10]	composite z-score [11]	z-score [12]	composite z-score [13]	composite z-score [14]	composite z-score [15]	composite z-score [16]	composite z-score [17]	composite z-score [18]	composite z-score [19]	composite z-score [20]
COc1ccc(O[C@H]2C=C[C@@H](c3ccccc3)O[C@@H]2COC(=O)CCC(C)=NOC[C@@H](O)[C@H]2O[C@@H]3OC(C)(C)O[C@@H]3[C@H]2O)cc1	0.933	-0.206	-0.633	0.17 (inactive)	0.766	0.87	0.615	0.847	0.551	0.437	1.07	-0.0939	0.706	-0.166	-0.627	0.0001	-0.291	-0.232	0.419	0.0391
CCC1=NOC(CCC2CC(OC(=O)NCc3cccc4c3OCO4)CC3(CCCC(COC(=O)NCCc4ccccc4OC)O3)O2)C1 (stereo not given)	1.09	-0.16	-0.0595	0.0991 (inactive)	0.709	0.391	0.0007	0.192	0.859	0.312	1.21	-1.35	0.0276	1.21	0.712	-0.139	-0.0793	0.249	0.528	0.473
CO[C@H]1COC(=O)CC=C[C@@H](C)[C@H](NS(=O)(=O)c2ccc(C)cc2)COC(=O)CCC[C@@H]1C	0.684	-0.233	-0.689	-0.679 (inactive)	0.366	0.22	0.484	1.04	1.53	0.9	0.106	-2.24	0.8	-0.789	-1.3	-0.154	-0.188	-0.321	0.784	0.493
O=C1[C@H]2[C@H]3[C@H](O)[C@H](O)CC(=NOC[C@@H](O)COCc4ccco4)[C@H]3CC[C@H]2C(=O)N1C[C@@H]1CCCO1	0.717	-0.369	-1.4	0.273 (inactive)	0.725	1.2	0.947	0.95	1.21	-0.0262	-0.317	-0.205	1.19	-0.428	-1.53	-0.0037	0.0899	-0.158	0.583	0.349
